This is part of a sample that, as a whole, favours compounds with a hit. Of some 83,000 tested, about 20% had one in any assay.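 Results are percent growth after 48 hours of single-concentration exposure. 100 means growth as in untreated cells, lower positive values show inhibition; negative values down to -100 show cell death.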 Activity calls are given as the source filed them. How the source made its calls: active means growth percent below 10; inactive means the rest.

This assay deals with M14 melanoma. Description: NCI-60 one-dose screen, 48 h (100 = growth as untreated, 0 = no growth, -100 = all killed). The following applies: 10 µM unless noted.
As for `Cc1cc(-c2nc3ccccc3s2)ccc1NC(=O)COc1ccc(Cl)cc1`, the growth was 100% (inactive).
`C[C@H](CCC(=O)O)[C@H]1CC[C@H]2[C@@H]3CC[C@@H]4/C(=C\c5ccco5)C(=O)/C(=C\c5ccco5)C[C@]4(C)[C@H]3CC[C@]12C`: the growth is 52.5% (inactive).
For the molecule `COc1cc2c(c(OC)c1OC)-c1ccc(N=NC(N)=S)c(=O)cc1[C@@H](NC(C)=O)CC2`, the growth is -39.1% (active).
In the case of `c1ccc(CSc2ncnc3nc[nH]c23)nc1`, the growth is 101% (inactive).
For `CC(=O)Nc1ccc2c(c1)c(NC(C)=O)nn2C(=O)Nc1ccc(Cc2ccccc2)cc1`, the growth was 63% (inactive).
The same measure for `COc1cc2c(=O)n(CC3CCCCC3)c3c4cc[nH]c4ncc3c2cc1OC`: 49.2% (inactive).
Turning to `COC1/C=C\OC2(C)Oc3c(C)c(O)c4c(O)c(c(CN(C)CCO)c(O)c4c3C2=O)NC(=O)/C(C)=C\C=C/C(C)C(O)C(C)C(O)C(C)C(OC(C)=O)C1C` (stereo not drawn), the growth was 105% (inactive).
In the case of `Cc1cc(N/N=C/c2nc(-c3ccc(Cl)cc3)oc2C)c2cc(Cl)ccc2n1`, the growth is 8.84% (active).
Turning to `C=C1CC[C@@H]2[C@](C)(COC(C)=O)[C@H](OC(C)=O)CC[C@@]2(C)[C@@H]1CC(NCc1ccc(F)cc1)C1=CCOC1=O` (stereo partly drawn), the growth is 37.3% (inactive).
For `Cn1c2c(Cl)c(Cl)ccc2c2ccn3c(=O)c4ccccc4nc3c21`, the growth was 101% (inactive).
Consider `CCOC(=O)Cc1cnn(C)c1NC(=O)c1ccc(Cl)cc1NC(C)=O`, for which the growth is 101% (inactive).
Take `COc1ccc(-c2cc(NC(=O)Nc3ccc(O)cc3)no2)cc1`: the growth was 35.1% (inactive).
The result for `S=c1[nH]nc(CSc2ncnc3c2c(-c2ccccc2)cn3-c2ccc(Cl)cc2)o1` reads 100% (inactive).

The values above are taken from PubChem BioAssay (NCI).
